High-throughput results as filed in PubChem.
This is a sample that favours compounds with a hit; in the whole collection about 4.1% have one here.
DAX1 inh-1: inhibits human nuclear receptor DAX1 | inhibition, % at 6.75 µM | P51843 | HEK293 Gal4-DAX1 luciferase reporter, luminescence | 340,000 tested, 0.99% active | AID 504766;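 active means inhibition above the mean over all tested compounds plus 3 SD, cut at about 4.2% in these data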;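 further: 0% = DAX1-transfected cells with DMSO and 100% = empty-vector control cells with DMSO; inhibition shows as a rise in luminescence from relieved DAX1 repression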
Target sequence (P51843 207-470 limits assumed): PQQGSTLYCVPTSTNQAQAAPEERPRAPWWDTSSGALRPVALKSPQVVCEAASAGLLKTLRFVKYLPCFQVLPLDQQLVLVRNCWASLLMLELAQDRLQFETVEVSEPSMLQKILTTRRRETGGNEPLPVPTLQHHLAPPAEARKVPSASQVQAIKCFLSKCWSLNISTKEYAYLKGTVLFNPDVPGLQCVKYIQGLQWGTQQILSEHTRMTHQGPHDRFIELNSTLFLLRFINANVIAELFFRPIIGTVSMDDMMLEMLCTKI
hgDAF-12 ag: activates the H. glycines DAF-12 receptor ligand-binding domain | HEK293 GAL4-hgDAF12 UAS-luciferase reporter, agonist luminescence; normalized to butyrate control | activation, % at 6.8 µM | 370,000 tested, 1.8% active;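 active means activation above a cutoff set at the mean of all screened compounds plus 3 SD, cut at about 10% in these data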;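 further: 0% = DMSO wells and 100% = sodium butyrate wells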
ssDAF12 agonist: activates DAF-12 receptor from parasite S. stercoralis. HEK293 ssDAF-12/GRIP1 lit1-tk-luc reporter, luminescence; % of 3 µM dafachronic acid response. activation, % at 6.8 µM. AID 652126. 370,000 tested, 1% active;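 active means activation above the mean over all tested compounds plus 3 SD, cut at about 0.9% in these data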;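 further: 0% = DMSO-only wells and 100% = 3 µM delta7-dafachronic acid wells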
DAX1 inh-2: blocks DAX1 repression of SF-1 activated StAR promoter; 370,000 tested, 1.1% active; AID 652010; HEK293T StAR-luciferase reporter, SF-1/DAX-1 repression relief; inhibition, % at 6.8 µM;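 active means inhibition above the mean over all tested compounds plus 3 SD, cut at about 3.6% in these data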;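 further: 0% = DAX-1 cells with DMSO and 100% = cells lacking DAX-1 with DMSO; higher inhibition means more luminescence from relief of DAX-1 repression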
hcDAF-12 act: activators of H. contortus DAF-12 nuclear receptor | HEK293 hcDAF-12 lit1-tk-luc reporter, luminescence; 0% DMSO, 100% Δ7-dafachronic acid | activation, % at 6.8 µM | 370,000 tested, 1.4% active;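 active means activation above the mean of all tested compounds plus 3 SD, cut at about 5.5% in these data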;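 further: 100% = response to 3 µM Δ7-dafachronic acid high control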
LXRb hcDAF ctr: activates human LXR-beta, counter-screen for hcDAF-12 agonists. 3,400 tested, under 10 active. AID 743027. HEK293 Gal4-LXR tk-luc reporter, luminescence, 24 h; normalized: DMSO 0%, positive control 100%. shares compounds with hcDAF-12 act. activation, % at 6.8 µM;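 active means mean percent activation of the reporter above a cutoff set as the average over tested compounds plus their standard deviation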
hcDAF12 conf: confirmation of H. contortus DAF-12 agonists; shares compounds with hcDAF-12 act; HEK293 hcDAF-12 lit1-tk-luc reporter, luminescence; % of Δ7-dafachronic acid response; 3,400 tested, 61% active; AID 743032; activation, % at 6.8 µM;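 active means mean activation across triplicate tests above the threshold derived from the earlier primary screen, cut at about 5.5% in these data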;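 further: 0% = DMSO only wells and 100% = 3 µM Δ7-dafachronic acid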
* hit, by the source's call; x = no result shown.

SMILES | DAX1 inh-1 | hgDAF-12 ag | ssDAF12 agonist | DAX1 inh-2 | hcDAF-12 act | LXRb hcDAF ctr | hcDAF12 conf
CC(C)N=C1NN=C(c2cccs2)CS1 | 2 | 12* | 1.4* | 3 | 8.6* | 1 | 11*
CCOC(=O)N1CCN(C(=O)C[C@@H]2C(=O)N(CCc3ccc(Cl)cc3)/C3=C/CCCCC[C@@]32C(=O)OCC)CC1 | x | -5 | -1 | -1 | -3 | x | x
CC(=O)N(/N=C1/C(=O)Nc2ccccc21)c1ccccc1 | 1 | 2 | 1.2* | 1 | 12* | 1 | 10*
COC(=O)c1cc(-c2ccc(OC)c(OC)c2)c(=O)n2c1CCC2 | x | -4 | -1 | 0 | -1 | x | x
CN(C)[C@@H]1CCN(c2ccc3c(c2)O[C@H]2CCN(C2)S3(=O)=O)C1 | x | 8 | 0 | -1 | 0 | x | x
CN1CCN(c2ccc(C(=O)c3ccc(F)cc3)cc2)CC1 | 2 | 12* | -1 | 2 | 8.9* | 1 | 5
Cc1cc(C)nc(N/N=C/c2sccc2C)n1 | 1 | 5 | -1 | 2 | 0 | x | x
CCOC(=O)c1ccc2nc(Nc3nc4ccc(F)cc4s3)sc2c1 | -4 | -10 | -2 | -2 | -1 | x | x
c1cncc(-c2noc(-c3cccc4ccccc34)n2)c1 | 2 | 9 | 1.2* | 0 | 7.0* | 1 | 16*
CC(C)(C)/C(O)=C/c1nc2ccccc2[nH]c1=O | -2 | -2 | -1 | 0 | 1 | x | x
CC(=O)c1cccc(N=Nc2c(C)[nH]c3ccccc23)c1 | 0 | -1 | 1.4* | 0 | 6.7* | 0 | 5
Cc1ccccc1NC(=O)c1onc2c1CCCC2 | 3 | 10 | 0 | 2 | 3 | x | x
NC1=NC(=O)/C(=C\c2ccc(-c3ccc(Cl)cc3)o2)S1 | 1 | 5 | 0.9* | 0 | 6.5* | 0 | 7.7*
Cc1ccc(C(=O)Nc2nc3ccccc3n2CCN2CCCC2)cc1 | 1 | 14* | 2.7* | 4.3* | 9.1* | 1 | 8.5*
O/C(=C\c1nc2ccccc2[nH]1)c1cccs1 | 1 | 12* | 1.0* | 1 | 8.5* | 0 | 8.1*
COC(=O)c1cn(CCOc2ccccc2)c2ccccc12 | 1 | 6 | 1.3* | 1 | 6.7* | 0 | 3
CCOC(=O)[C@@]12CN(C(=O)OC(C)(C)C)CC=C1N(Cc1ccc(OC)cc1)C(=O)[C@H]2CC(=O)N1CCN(C(=O)c2ccco2)CC1 | x | -2 | -2 | 0 | -2 | x | x
CC(=NNc1nc2ccccc2s1)c1ncccn1 | -4 | 12* | 0 | -2 | 11* | 0 | 1
CCOC(=O)/C(C#N)=C/c1c[nH]c2ccccc12 | 1 | 7 | 0 | 0 | 9.0* | 0 | 5
CCn1c(=N)n(CC(=O)c2ccc(Cl)c(Cl)c2)c2ccccc21 | 2 | 8 | 1 | 1 | 9.5* | 1 | 5.8*
CC(=O)c1cccc(NC(=O)c2ccc(CN3CCc4ccccc4C3)cc2)c1 | -3 | -5 | -2 | -2 | -4 | x | x
COc1cc(N=Nc2cccc(S(N)(=O)=O)c2)c2ccccc2c1N | 3 | -2 | 0 | 0 | 9.2* | 0 | 3
c1ccc(-c2noc(-c3ccc4ccccc4c3)n2)nc1 | -8 | x | x | x | x | x | x
O=C(Cc1ccccc1F)Nc1nnc(-c2cccnc2)s1 | x | 2 | -1 | 2 | 1 | x | x
COc1ccc2nc(NC(=O)c3cccs3)sc2c1 | x | 12* | 0 | 1 | 6.7* | 2 | 7.2*
SMILES | DAX1 inh-1 | hgDAF-12 ag | ssDAF12 agonist | DAX1 inh-2 | hcDAF-12 act | LXRb hcDAF ctr | hcDAF12 conf
Cc1ccc(C)c(NC(=O)c2cc3ccccc3o2)c1 | 3 | 11* | 1 | 1 | 7.8* | 1 | 9.4*
CCc1ccc(N2Cc3ccccc3C2)cc1 | 3 | 29* | 1 | 3 | 6.9* | 1 | 7.7*
Cc1cc(NC(=O)CSc2c(C)[nH]c3ccccc23)no1 | 2 | 4 | 1.1* | 1 | 6.8* | 0 | 1
Cc1ccc2cc(/C=N/Nc3nc4ccccc4[nH]3)c(Cl)nc2c1 | -1 | 11* | 0.9* | 2 | 13* | 1 | 15*
COC(=O)[C@]12C[C@H](CC(=O)NCc3ccc(C)o3)C(=O)N(Cc3cccc4ccccc34)C1=C[C@H](C1CCCC1)O[C@@H]2C | x | 5 | -1 | -1 | -3 | x | x
CCOC(=O)[C@@]12CN(C(=O)OC(C)(C)C)CC=C1N(Cc1ccc(OC)cc1)C(=O)[C@H]2CC(=O)NCC1CCCCC1 | x | 2 | -2 | -1 | -4 | x | x
O=C(N/N=C/c1ccccn1)c1cc(-c2ccccc2Cl)n[nH]1 | 1 | 0 | -1 | 0 | 0 | x | x
Cc1c(C(=O)Nc2ccc(N3CCOCC3)cc2)oc2ccccc12 | 1 | 5 | 0 | 1 | 11* | 1 | 8.6*
O=C(O)c1ccc(N/N=C/c2cccc3cccnc23)cc1 | 1 | 13* | 2.0* | 3 | 8.1* | 1 | 7.9*
Cn1ccnc1CN1CCC[C@]2(CC[C@H](CCC#N)O2)C1 | x | 0 | -2 | 1 | 1 | x | x
C=CCN(C(=O)[C@@H](CCCC)[C@@H](O)c1ccc2ccccc2c1)c1ccccc1 | x | 2 | -1 | -1 | 2 | x | x
CCC(Cc1ccccc1)NC(=O)Cn1cccc1C(=O)c1ccccc1 (stereo unspecified) | -1 | 0 | -1 | 0 | -3 | x | x
COC(=O)[C@H](C(C)C)N1Cc2nnn(Cc3ccccc3)c2-c2ccccc2S1(=O)=O | x | 0 | -1 | -1 | -3 | x | x
O=C(OC12CCCN(C1)/C(=C/c1ccncc1)C2)c1ccccc1 (stereo unspecified) | x | -5 | -2 | -3 | -5 | x | x
Cc1ccc(/C=C/c2nc3ccccc3s2)s1 | 1 | 2 | 0 | 1 | 9.4* | 1 | 19*
c1ccn(-c2ccc(-c3noc(CCc4ccncc4)n3)cc2)c1 | x | -4 | -3 | -5 | -6 | x | x
Cc1nc(NC(=O)c2cccs2)ccc1Br | 1 | 19* | 1.6* | 2 | 9.8* | 1 | 11*
C/C(=N\Nc1nc(-c2ccccc2)cs1)c1cccs1 | 0 | -2 | 0 | -1 | 2 | x | x
CC(=O)Oc1ccc(Cl)cc1/C=C/c1ccc2ccccc2n1 | 1 | 11* | 1 | 2 | 8.4* | 1 | 6.2*
Cc1ccc(Cl)c2c(N=Nc3ccccc3)c(O)[nH]c12 | 6.3* | 6 | 0.9* | 1 | 7.7* | 1 | 10*
Cc1ccc(CN2CCCCC(NC(=O)c3c(F)cccc3F)C2=O)cc1 (stereo unspecified) | x | 1 | -1 | -1 | -2 | x | x
